Assay [1] is described as follows: qHTS to identify inhibitors of the type 1 interferon - major histocompatibility complex class I in skeletal muscle: primary screen against the NCATS Mechanism Interrogation Plate v5.0 (MIPE) Libary (AID 1347411). Also: nearly all actives have a fitted effect of over 65% in size. Also: potency is read from the fitted curve at half-maximal effect. Summed up: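 IFN-beta-driven (4 ng/ml) HLA-B-HiBit expression in CRISPR-tagged C25cl48 myoblasts; compounds 11-pt, 1:3, max 46 uM, 24 hr exposure; lytic NanoLuc complementation luminescence.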
In general terms: qHTS replaces the single test concentration by a dilution series.

Assay [2] addresses Calcium and integrin-binding protein 1 (Homo sapiens) (UniProt Q99828). Kind of assay: Primary qHTS for Identification of Calcium Integrin Binding Protein 1 (CIB1) Competitor (AID 1508620). Also: top concentration of the series differs between compounds. The method in brief: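 Fluorescence polarization competition: GST-tagged CIB1 (1 uM final) preincubated with compound 15 min at room temperature, then FITC-labelled alphaIIb peptide (100 nM final) added. After 15 min at room temperature, polarization read at Ex 480/Em 540.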

The target in assay [3] is Protein phosphatase 1D (Homo sapiens) (UniProt O15297). Kind of assay: RapidFire Mass Spectrometry qHTS Assay for Modulators of WT P53-Induced Phosphatase 1 (WIP1) (AID 1347424). Also: potency is read from the fitted curve at half-maximal effect. Summed up:
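RapidFire MS readout of dephosphorylated VEPPL-S-QETFS product, with 1 uM isotope-labelled peptide standard. Reaction: 10 nM WIP1, 2 uM phosphopeptide substrate, 5 min, room temperature, after 1 h compound preincubation; stopped with 0.5% formic acid.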

The target is the same in assay [4]. Put plainly: Rhodamine-PBP qHTS Assay for Modulators of WT P53-Induced Phosphatase 1 (WIP1) (AID 1347425). Summed up: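 5 nM WIP1 + 10 uM Rh-PBP, 50 mM Tris pH 7.5, 30 mM MgCl2, 1 mM TCEP, 0.1 mM EGTA, BSA; cpds pinned, 1 hr RT; + 10 uM phosphopeptide; fluorescence 1-min reads x 11 min; delta = f1 - f0.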
Assay [5] in a line: Primary qHTS for inhibitors of La Crosse Virus (LACV) - induced cell death in SH-SY5Y cells (AID 1508616).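 Also: top concentration of the series differs between compounds; higher means more rescue of cells from virus-induced death.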 Summed up: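 Screening measures cell viability in LACV-infected SH-SY5Y cultures. Compound was added before virus (0.01 MOI), and ATP was detected by luminescence 6 days later.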
Assay [6] is described as follows: Counterscreen qHTS for small molecule stabilizers of the endoplasmic reticulum resident proteome: GLuc-NoTag assay (AID 1508627).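 Also: SH-SY5Y cells given compound then 100 nM thapsigargin to empty ER calcium; series mostly up to about 76 µM.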 The method in brief: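 Counterscreen line: SH-SY5Y-GLuc-NoTag. Seed, 5 h; compound, 19 h; thapsigargin 100 nM, 4 h; 37C/5% CO2. Readout: secreted GLuc luminescence, coelenterazine 0.07x final, no lysis.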
Assay [7] can be described thus: Primary qHTS for inhibitors of SARS-S pseudo-typed particle cell entry (AID 1479145; calls by dose curve; also: nearly all actives have a fitted effect of over 45% in size).
Assay [8] in a line: Primary qHTS for Huh7 cytotoxicity: counterscreen for inhibitors of MERS-S pseudotyped particle cell entry (AID 1479147; calls by dose curve).
The nature of assay [9]: Primary qHTS for inhibitors of MERS-S pseudo-typed particle cell entry (AID 1479149; calls by dose curve; also: nearly all actives have a fitted effect of over 60% in size).
Assay [10] is described as follows: Primary qHTS for Vero E6 cytotoxicity: counterscreen for inhibitors of SARS-S pseudo-typed particle cell entry (AID 1479150; calls by dose curve).
Assay [11] in a line: Validation qHTS assay for inhibitors of Activation Induced Cytidine Deaminase (AID): UDG Counterscreen signal (AID 1347427). Summed up:
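Fluorescence at 560 nm excitation, 665 nm emission reports UDG signal after 250 mM NaOH (2x) addition and 30 min. Enzymes (AID 1 uM, UDG 2 U/mL, at 4/3x) preincubated 10 min with compound, then 4 h with 4x 250 nM DJC20/DJC23 substrate at room temperature.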

For assay [12], the target named is Single-stranded DNA cytosine deaminase (Homo sapiens) (UniProt Q9GZX7). Put plainly: Validation qHTS assay for inhibitors of Activation Induced Cytidine Deaminase (AID): AID signal (AID 1347429). The method in brief: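 Compounds (up to 114 uM final) are tested against AID plus UDG using DJC20/DJC23 FRET substrate. Reactions incubate 4 hr at room temperature, receive NaOH for 30 min, and are read at Ex 540/Em 590 nm.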

The target of assay [13] is Calcium and integrin-binding protein 1 (Homo sapiens) (UniProt Q99828). Put plainly: Confirmatory qHTS for Identification of Calcium Integrin Binding Protein 1 (CIB1) Competitor (AID 1508617). Also: potency is read from the fitted curve at half-maximal effect; nearly all actives have a fitted effect of over 65% in size. Summed up: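 Confirmatory qHTS measures displacement of a FITC-alphaIIb peptide (100 nM) from CIB1-GST (1 uM) by fluorescence polarization. Calcium-containing HEPES buffer, pH 7.4; two 15 min room-temperature incubations.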

Assay [14] is described as follows: Confirmatory qHTS for small molecule stabilizers of the endoplasmic reticulum resident proteome: Secreted ER Calcium Modulated Protein (SERCaMP) assay (AID 1508628). Also: potency is read from the fitted curve at half-maximal effect; nearly all actives have a fitted effect of over 40% in size. The method in brief:
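GLuc-SERCaMP-expressing SH-SY5Y cells, pretreated 16 h with compound, are challenged with thapsigargin to empty ER calcium stores; after 4 h, coelenterazine is added directly to the medium and luminescence is imaged.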

Inconclusive results are not listed. Entries that show only a call come without a potency. The source made the active and inactive calls. Unless noted, calls follow the shape of the dose curve; as a rule, active = well fitted curve in the direction sought with a large enough effect; inconclusive = small, poorly fitted or top-dose-only effect, or another doubt; inactive = no such curve, though single readings can be large; an effect the other way counts as inactive or inconclusive.

Chain of Protein phosphatase 1D (Homo sapiens) (O15297 whole entry, looked up): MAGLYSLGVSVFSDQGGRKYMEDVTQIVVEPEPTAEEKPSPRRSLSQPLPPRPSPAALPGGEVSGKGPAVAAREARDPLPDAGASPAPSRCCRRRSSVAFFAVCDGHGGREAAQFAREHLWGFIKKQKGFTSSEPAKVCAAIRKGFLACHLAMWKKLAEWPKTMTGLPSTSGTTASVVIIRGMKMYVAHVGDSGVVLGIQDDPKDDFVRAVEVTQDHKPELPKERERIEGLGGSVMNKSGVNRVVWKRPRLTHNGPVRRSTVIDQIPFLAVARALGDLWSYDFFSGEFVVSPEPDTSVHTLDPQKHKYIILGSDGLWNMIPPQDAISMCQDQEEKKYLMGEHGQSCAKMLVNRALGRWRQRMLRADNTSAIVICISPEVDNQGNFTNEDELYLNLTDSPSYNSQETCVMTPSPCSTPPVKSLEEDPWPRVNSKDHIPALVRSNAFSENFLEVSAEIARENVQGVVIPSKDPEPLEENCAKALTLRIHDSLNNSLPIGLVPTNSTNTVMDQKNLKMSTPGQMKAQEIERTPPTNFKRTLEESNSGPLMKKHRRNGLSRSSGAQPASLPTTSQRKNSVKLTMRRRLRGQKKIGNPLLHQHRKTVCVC
Chain of Calcium and integrin-binding protein 1 (Homo sapiens) (Q99828 whole entry, looked up): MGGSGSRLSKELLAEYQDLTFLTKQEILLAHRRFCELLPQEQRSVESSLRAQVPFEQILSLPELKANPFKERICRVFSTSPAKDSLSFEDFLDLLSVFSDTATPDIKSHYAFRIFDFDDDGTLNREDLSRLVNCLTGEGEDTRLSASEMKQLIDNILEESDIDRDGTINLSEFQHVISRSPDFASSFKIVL
Chain of Single-stranded DNA cytosine deaminase (Homo sapiens) (Q9GZX7 whole entry, looked up): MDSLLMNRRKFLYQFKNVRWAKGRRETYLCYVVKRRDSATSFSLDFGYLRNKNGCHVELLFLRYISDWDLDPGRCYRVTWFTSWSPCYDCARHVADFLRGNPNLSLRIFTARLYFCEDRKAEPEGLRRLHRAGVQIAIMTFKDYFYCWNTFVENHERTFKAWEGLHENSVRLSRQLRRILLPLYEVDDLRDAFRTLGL

As to `Cc1ccccc1-n1c(Cn2ncc3c(N)ncnc32)nc2cccc(C)c2c1=O`, the Potency result in assay [1] was “inactive”. In addition, the outcome in assay [2] was inactive.

Consider `O=S(=O)(F)Cc1ccccc1`, for which the Potency result in [1] is “inactive”. In assay [2], the result was inactive.

For the molecule `CSCC[C@@H](NC(=O)[C@@H](Cc1ccccc1)NC(=O)CNC(=O)CNC(=O)[C@@H](N)Cc1ccc(O)cc1)C(=O)O`, the Potency entry in [1] was “inactive”. For the same molecule, in assay [2], the outcome was inactive.

Regarding `CN[C@@H](C)[C@H](O)c1ccccc1`, the Potency result in assay [3] was “inactive”. Moreover, the outcome in assay [4] and in assay [5] was inactive.

As for `Nc1ccc(Cl)cc1N`, the outcome in assay [4], in [5] and in assay [2] was inactive. In addition, in assay [6], the Potency result is “inactive”.

On to `CO/C=C(/C(=O)OC)c1ccccc1Oc1cc(Oc2ccccc2C#N)ncn1`, for which the Potency entry in assay [3] is “inactive”. The call in assay [4], in [5] and in [2] was inactive.

Take `O=C(O)CNC(=O)c1c(O)c2ccccc2n(Cc2ccccc2)c1=O`: the Potency entry in assay [1] is “inactive”. Further, the result in assay [2] was inactive.

In the case of `CC(=O)Oc1cccc(C)c1`, the Potency entry in [7], in assay [8], in [9] and in assay [10] was “inactive” each time.

Turning to `O=c1cccc2n1CC1CNC[C@H]2C1`, the Potency entry in assay [1] was “inactive”. Also, in assay [2], the result was inactive.

Take `CCCCCCCCCC(CC)c1ccc(S(=O)(=O)O)cc1` (stereo not given): the Potency in assay [3] was 1 µM (active). Further, the result in assay [5] and in assay [2] was inactive.

For `Cc1ccccc1-n1c(Cn2cnc3c(N)ncnc32)nc2cccc(C)c2c1=O`, the Potency entry in assay [1] is “inactive”. Besides, the outcome in assay [2] was inactive.

In the case of `O=c1[nH]c2ccc(Cl)cc2c(N[C@@H]2CN3CCC2CC3)c1-c1nc2ccccc2[nH]1`, the Potency in assay [1] was 4.66 µM (active). The outcome in assay [2] was inactive.

For the molecule `CCOC(=O)Nc1ccc(NCc2ccc(F)cc2)cc1N`, the Potency entry in assay [1] is “inactive”. The result in assay [2] was inactive.

As to `C[C@](O)(COc1ccc(C#N)cc1)C(=O)Nc1ccc(C#N)c(C(F)(F)F)c1`, the Potency entry in [1] was “inactive”. Besides, the outcome in assay [2] was inactive.

Take `c1ccc2c(CN3CCNCC3)cccc2c1`: the Potency result in [1] and in [6] was “inactive” in each case. For the same molecule, the outcome in [2] was inactive.

Consider `CC(=O)Nc1ccc(OC[C@](C)(O)C(=O)Nc2ccc([N+](=O)[O-])c(C(F)(F)F)c2)cc1`, for which the Potency entry in [1] is “inactive”. For the same molecule, in assay [2], the outcome was inactive.

As to `C#CC1(O)CCC2C3CCC4=CC(=O)CCC4(C)C3CCC21C` (stereo not given), in assay [1], the Potency result was “inactive”. The outcome in assay [2] was inactive.

Turning to `Cc1c(C(=O)c2cccc3ccccc23)c2cccc3c2n1[C@H](CN1CCOCC1)CO3`, the result in [11], in assay [12] and in assay [2] was inactive.

With `CCNC(=O)C[C@@H]1N=C(c2ccc(Cl)cc2)c2cc(OC)ccc2-n2c(C)nnc21`, in assay [1], the Potency entry was “inactive”. Further, the result in [2] was inactive.

On to `CC(C)[C@]12O[C@H]1[C@@H]1O[C@]13[C@]1(O[C@H]1C[C@H]1C4=C(CC[C@@]13C)C(=O)OC4)[C@@H]2O`, for which, in assay [1], the Potency is 0.0829 µM (active). For the same molecule, in assay [2], the outcome was inactive.

Take `CCCCC(CC)COC(=O)/C=C/c1ccc(OC)cc1` (stereo not given): the Potency result in assay [7], in assay [8], in assay [9] and in assay [10] was “inactive” throughout.

As for `C[C@]12CC[C@@H]3[C@@H](CCC4=CC(=O)CC[C@@H]43)[C@@H]1CC[C@@H]2OC(=O)CCc1ccccc1`, the Potency entry in [1] was “inactive”. Besides, in assay [2], the result was inactive.

With `CCc1c(C(=O)C(N)=O)c2c(OCC(=O)O)cccc2n1Cc1ccccc1`, the Potency result in assay [1] is “inactive”. In addition, in assay [2], the result was inactive.

Regarding `CN1[C@H]2CC(O)C[C@H]1[C@H]1O[C@H]12` (stereo not given in full), the Potency result in assay [1] is “inactive”. Moreover, the result in assay [2] was inactive.

With `CC(C)(C)c1nnc(NS(=O)(=O)c2ccccc2)s1`, the Potency result in assay [7], in [8] and in [9] was “inactive” throughout.

Consider `O=C(N[C@@H](COc1ccc2[nH]c(=O)[nH]c2c1)c1ccccc1)c1cccn(Cc2ccc(F)c(F)c2)c1=O`, for which the Potency entry in assay [1] is “inactive”. Besides, in [2], the result was inactive.

For `CCCCCCCCCCCCCCCC[N+](C)(C)C`, the Potency result in assay [3] and in assay [8] was “inactive” each time. In addition, the call in assay [4] and in [5] was inactive. In addition, the Potency in assay [13] was 70.8 µM (active).

With `CCN1C[C@]2(OC(=O)c3ccccc3NC(C)=O)CC[C@H](OC)[C@@]34[C@H]5CC6[C@@H](OC)C[C@](O)(C(C[C@@H]23)[C@@H]14)[C@@]5(O)[C@@H]6OC`, the Potency result in assay [1] is “inactive”. The outcome in assay [2] was inactive.

On to `O=C(Oc1ccc([N+](=O)[O-])cc1)N1CCC(C(O)(c2ccc3c(c2)OCO3)c2ccc3c(c2)OCO3)CC1`, for which the Potency result in [1] was “inactive”. Further, the result in assay [2] was inactive.

In the case of `Nc1ccc(N=Nc2ccccc2)cc1`, the Potency result in assay [3] and in [6] was “inactive” in each case. For the same molecule, the result in [2] was inactive. In [14], the Potency was 44.7 µM (active).

For `O=C1C=CC[C@@H]2[C@H]3CCCN4CCC[C@@H](CN12)[C@@H]34`, the Potency result in [1] was “inactive”. Further, the outcome in assay [2] was inactive.

As to `CCNC(=O)CC1N=C(c2ccc(Cl)cc2)c2cc(OC)ccc2-n2c(C)nnc21` (stereo not given), the Potency entry in assay [1] was “inactive”. The result in [2] was inactive.

Regarding `O=C(O)CCCOc1ccc(Cl)cc1Cl`, the Potency result in [3] is “inactive”. The call in assay [4], in assay [5] and in assay [2] was inactive.

Take `COc1ccc(N(C(=O)Oc2c(C)cccc2C)c2ccnc(Nc3ccc(N4CCN(C)CC4)cc3)n2)c(OC)c1`: the Potency result in assay [1] was “inactive”. The result in [2] was inactive.

On to `CC[N+](C)(CC)CCOC(=O)C(O)(c1ccccc1)C1CCCCC1` (stereo not given), for which the Potency result in assay [7], in assay [8], in assay [9] and in assay [10] was “inactive” each time.

For `CCCCCCCC(=O)OCC(O)CO` (stereo not given), the Potency result in [7], in assay [8], in assay [9] and in assay [10] was “inactive” each time.

For the molecule `CC(C)(C)NCC(O)c1ccc(O)c(CO)c1` (stereo not given), the Potency entry in [7], in assay [8], in assay [9] and in assay [10] was “inactive” throughout.

The values are drawn from PubChem BioAssay (NCATS).
